The whole screen tested about 200,000 compounds, of which about 3,000 (1.5%) were called active. This is one part of a sample in which actives are shown more often than they occur.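 Rule for the calls: active = inhibition above about 50% when tested at 10 µM (limit read from the data); inactive = the rest.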
target: Luciferin 4-monooxygenase (Photinus pyralis) (UniProt P08659); test: firefly luciferase enzyme inhibitors, primary screen, artefact control for luciferase-based inhibitor screens, biochemical, luminescence, ATPLite (AID 1006); settings: 10 min, at 10 µM, stronger effect = higher value
Sequence (P08659 whole entry, looked up): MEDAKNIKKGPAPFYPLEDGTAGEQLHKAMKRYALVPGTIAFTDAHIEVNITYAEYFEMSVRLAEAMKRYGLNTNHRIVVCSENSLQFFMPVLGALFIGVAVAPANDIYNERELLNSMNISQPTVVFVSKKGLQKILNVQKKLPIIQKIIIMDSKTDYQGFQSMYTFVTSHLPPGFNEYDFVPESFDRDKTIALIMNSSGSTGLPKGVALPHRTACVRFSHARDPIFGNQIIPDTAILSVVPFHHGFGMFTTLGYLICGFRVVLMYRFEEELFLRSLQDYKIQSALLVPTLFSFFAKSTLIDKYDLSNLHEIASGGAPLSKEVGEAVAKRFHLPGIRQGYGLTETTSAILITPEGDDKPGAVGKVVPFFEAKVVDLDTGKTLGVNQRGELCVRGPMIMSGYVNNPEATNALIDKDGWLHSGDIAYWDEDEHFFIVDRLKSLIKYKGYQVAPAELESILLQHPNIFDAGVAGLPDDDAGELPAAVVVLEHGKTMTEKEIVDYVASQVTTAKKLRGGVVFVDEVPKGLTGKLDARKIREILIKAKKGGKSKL

inhibition, inactive:
C[C@@H]1CC[C@]2(O[C@@H](CCO)C[C@H](O)[C@H]2O)O1 -2.6%, Cc1ccc(Oc2ccc3c(c2)C(=O)N(c2cccc4cccnc24)C3=O)cc1 -5.2%, CN1CCN(C(=O)CCc2nc(-c3ccc(Cl)cc3)no2)CC1 -4.7%, COc1ccc(Br)cc1C(=O)NC(=S)Nc1cc(-c2nc3ccccc3[nH]2)ccc1C 2.5%, Cc1ccc(N(C(=O)Cc2cccs2)C(C(=O)NCC2CCCO2)c2ccncc2)cc1 (stereo not given) -3.7%, COc1ccc(OC)c(N=Cc2c(O)[nH]c3ccccc23)c1 0.1%, Cc1cc(N/N=C/c2ccccc2F)c2ccccc2n1 -7.5%, COc1ccc(NC(=O)c2ccc(C#CC(C)(C)O)cc2)cc1 5.6%, c1ccc(Nc2nc(N3CCOCC3)c3ccccc3n2)cc1 2%, CCCCc1cc(=O)oc2cc(C)cc(OCc3nn[nH]n3)c12 -6.7%, CCOc1ccc(-n2cnnn2)cc1S(=O)(=O)N1CCC(C)CC1C (stereo not given) -3.6%, COc1ccccc1CN(C)C(=O)C1(c2ccc(Cl)cc2)CC1 -4.2%, O=C(NCC1CCCO1)C1CCN(C2CCN(C(=O)C3CCCCC3)CC2)CC1 (stereo not given) -6.8%, CCOc1ccc(/C=C(/NC(=O)c2ccccc2)C(=O)NCCC(=O)O)cc1 -10.4%, CCOC(=O)CCCNC(=O)COC(=O)/C=C/c1ccc2c(c1)OCO2 -1.4%, CCN(c1ccccc1)S(=O)(=O)c1ccc2[nH]c(=O)[nH]c2c1 -6%, CN(C)c1nccc(NCc2ccccc2)c1C#N -1.3%, CC(C)(C)C1CCC(C(=O)Nc2cccnc2)CC1 (stereo not given) -3.4%, COc1ccc(OCC(=O)NNC(=O)c2cccc(C)c2)cc1 -0.5%, CCCN(CC1COc2ccccc2O1)C(=S)Nc1ccc(C)cc1 (stereo not given) -6.7%, Cc1ccc(C)c(Cn2nnc3c(=O)[nH]c(C(=O)Nc4ccc(F)cc4)nc32)c1 -10.1%, Cc1cc(/C=C2\SC(=Nc3ccc(N4CCOCC4)cc3)N(C)C2=O)c(C)n1-c1cccnc1 -0.4%, N/C(=N\OC(=O)c1cc(-c2ccccc2)nc2ccccc12)c1ccncc1 1.6%, COc1ccc(NC(C(=O)Nc2cccc(C(C)=O)c2)c2ccccc2)cc1 (stereo not given) 1.7%, O=[N+]([O-])c1ccc2c(c1)C(N1CCOCC1)/C(=C/C1(O)CCCCC1)O2 (stereo not given) 0.2%, Cn1c(-c2ccccc2)c[n+]2c1CCCCC2 -4.6%, c1ccc(-c2[nH]ncc2-c2nc3ccccc3[nH]2)cc1 -8.5%, CNC(=O)COc1ccc(S(=O)(=O)Nc2ccccc2)cc1 -6.9%, COc1cccc(C(=O)NNC(=O)c2ccccc2Br)c1 2.9%, CC(NC(=O)Nc1ccc2c(c1)OCO2)c1ccncc1 (stereo not given) -4.9%, COc1cccc(OC)c1C(=O)Nc1ccc(N2CCCCC2)cc1 -8.2%, C/C(=N/N1CCN(Cc2cccc3ccccc23)CC1)c1cccnc1 -5.7%, COc1ccc(C2=NOC3(CC(=O)N(c4ccc(C)cc4)C3=O)C2)cc1 (stereo not given) -1.7%, O=C(Nn1cnnc1)c1ccc([N+](=O)[O-])cc1 -5.5%, COc1ccc(NC(=O)CSc2nnc(-c3ccccc3F)n2C2CC2)cc1S(N)(=O)=O 1.6%, COc1cc(C(=S)N2CCOCC2)ccc1O -1%, O=C(CCc1ccccc1)NNC(=O)c1ccc(Br)cc1 -1.3%, Cc1ccc(CNC(=O)CC2Sc3ccccc3NC2=O)cc1 (stereo not given) -6.5%, CC(NC(=O)c1cccc2ccccc12)c1ccc2c(c1)CCCC2 (stereo not given) -6.2%, Cc1cccc(NC(=O)NC(=S)NC(=O)c2ccccc2)c1 12.7%

inhibition, active:
O=C(Nc1cccc(O)c1)c1ccc(C(=O)c2ccccc2)o1 69.9%, CCOC(=O)c1c(C)[nH]c(C2=NNC(=NC(C)COC)SC2)c1C (stereo not given) 56.5%, COc1ccc(/C=C/C(=O)Nc2ccc(C34CC5CC(CC(O)(C5)C3)C4)cc2)cc1OC 57.2%, COc1ccc(C2=NN(c3nc4ccccc4s3)C(=O)C2)cc1 59.7%, Cc1cccc(C2=N/C(=C/c3cccs3)C(=O)O2)c1 88.5%, O=Cc1ccc(OCc2cn3ccccc3n2)cc1 50.3%, O=[N+]([O-])c1ccc2oc(-c3cccc(O)c3)nc2c1 53.2%, C=CCn1c(C)cc(C(=O)CN2C(=O)c3ccccc3C2=O)c1C 57.4%, Cn1c(=NC(=O)c2cnccn2)sc2ccccc21 75.5%, CC(=O)n1c(C=Nc2ccccc2)c(O)c2ccccc21 61.6%
